Reference: PubChem BioAssay
Several values for one entry are separate records, joined by “and”; a condition that tells them apart may be missing. Identical values can stand only once. Activity calls are given as the source filed them.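 Rule for the calls, unless noted: active = thallium flux through the channel raised or lowered by more than 3 SD from vehicle-only wells, actives on both sides; inactive = the rest.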

Experiments:
[1] = stimulators of nuclear beta-catenin in C2C12, primary screen, imaging, WNT3A-conditioned medium, mouse C2C12, NPC library (AID 1117326; in the data active = nuclear beta-catenin stimulation mostly above about 4.2%, no sharp cut-off; inactive = mostly below about 10%); conditions: stronger effect = higher value
[2] = stimulators of insulin release from INS-1E, primary screen, cell-based, 5 mM glucose, NPC library (AID 1117329;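 active = compound raises insulin release from rat beta cells at 5 mM glucose, no numeric limit stated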); conditions: rat INS-1E insulin secretion, at 10 µM, stronger effect = higher value
[3] = growth inhibition of GSK3B-pretreated HCT116 cells – cell-based, CellTiter-Glo, 0.2 to 20 µM (AID 1117336;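 active = compounds lowering colon cancer cell viability after pretreatment blocking the GSK3B kinase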); conditions: HCT116 viability after GSK3B inhibitor, at 20 µM, stronger effect = higher value
[4] = inhibition of endothelial tube formation, primary screen, imaging, VEGF stimulated, CD31 staining, tube area, NPC library (AID 1117340;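 active = compound that reduces growth-factor-driven endothelial tube area in a mixed cell culture, no cutoff stated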); conditions: VEGF-stimulated ADSC/ECFC co-culture, at 10 µM, stronger effect = higher value
[5] = glucagon-like peptide 1 release enhancers, primary assay, NCI-H716 cell line, NPC library (AID 1117341;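 active = compound raises GLP1 secretion from the human gut endocrine cells, with no numeric limit stated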); conditions: NCI-H716 cells, at 10 µM, stronger effect = higher value
[6] = HCT116 colon cancer cell growth inhibition, primary screen, CellTiter-Glo luminescence, NPC library (AID 1117342;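 active = compounds that lower survival of HCT116 colon cancer cells in the luminescence readout, no numeric limit stated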); conditions: at 20 µM (top of the series)
[7] = CellTiter-Glo luminescent readout of SW480 viability loss, NPC library primary (AID 1117343;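 active = compounds that lower viability of the colon cancer cells in the luminescence readout, with no numeric limit stated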); conditions: CellTiter-Glo luminescence; at 20 µM (top of the series)
[8] = decreased DLD-1 cellular survival, CellTiter-Glo luminescent readout, NPC compound collection, primary HTS (AID 1117346;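 active = compounds that lower survival of DLD-1 colon cancer cells in the luminescence readout, no cutoff given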); conditions: DLD-1 viability, CellTiter-Glo luminescence; at 20 µM (top of the series)
[9] = target: 6-phosphogluconate dehydrogenase, decarboxylating (Homo sapiens) (UniProt P52209); test: 6PGD enzyme inhibitors, primary screen, biochemical, human, recombinant enzyme, NADPH absorbance (AID 1159550;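 active = at least 20% inhibition of 6-phosphogluconate dehydrogenase activity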); conditions: recombinant 6PGD, NADPH absorbance 341 nm; at 10 µM; stronger effect = higher value
6-phosphogluconate dehydrogenase, decarboxylating (Homo sapiens), sequence (P52209 whole entry, looked up): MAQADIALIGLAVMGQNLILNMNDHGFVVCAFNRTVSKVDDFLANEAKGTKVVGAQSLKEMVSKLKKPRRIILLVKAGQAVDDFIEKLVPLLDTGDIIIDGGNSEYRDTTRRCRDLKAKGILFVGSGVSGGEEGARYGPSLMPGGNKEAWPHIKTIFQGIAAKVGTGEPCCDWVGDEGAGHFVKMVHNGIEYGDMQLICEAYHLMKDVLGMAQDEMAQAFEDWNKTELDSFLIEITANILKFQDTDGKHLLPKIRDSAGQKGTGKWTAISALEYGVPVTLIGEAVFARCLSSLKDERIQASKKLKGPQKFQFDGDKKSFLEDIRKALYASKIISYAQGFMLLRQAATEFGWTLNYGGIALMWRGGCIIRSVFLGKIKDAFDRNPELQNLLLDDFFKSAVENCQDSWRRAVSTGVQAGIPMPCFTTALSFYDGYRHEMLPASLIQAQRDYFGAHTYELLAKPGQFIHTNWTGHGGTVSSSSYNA

[10] = differential killing of epithelial or mesenchymal cells, primary screen, imaging, PC-3E GFP, TEM4-18 mCherry, co-culture (AID 1345086;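 active = compounds killing one labelled cell type while sparing the other, by normalised counts and ratio limits, not self-fluorescent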;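 for all read-outs here: cells exposed to compound for 72 h before imaging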;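 for red/green cell ratio (normalised): normalised mesenchymal count divided by normalised epithelial count so high means epithelial killing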); conditions: imaging cell counts, at 1 µM; for red/green cell ratio (normalised): actives lie on both sides, counts scaled to control wells, 1 = unselective
[11] = sensitizers of A549 cells to miR-34 induction, primary screen, imaging, A549 dox-inducible miR-34, nuclei and caspase counts (AID 1347080;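 active = compounds whose cell count with miR-34 switched on is under 0.7 times the count with it off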); conditions: A549 miR-34 inducible, Hoechst nuclei count, 48 h
[12] = survival rescue of mitochondrial mutant cells in low glucose, primary screen, MELAS cybrids, Rieske KO mouse fibroblasts, CellTiter-Glo (AID 1508586;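 active = mean z-score across replicates of 1.96 or higher in either the MELAS or the Rieske mutant cell line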;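 note: z relative to plate mean and SD of compound and empty wells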)
F380Y = test: modulators of BK channel variants, profiling panel, selectivity assay, cell-based, U2OS BacMam, thallium flux, beta subunits (AID 1259406); conditions: at 30 µM;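 note: initial slope of Thallos dye fluorescence rise after thallium is added; log ratio against the mean of 0.3% DMSO vehicle wells on the same plate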
F380Y/beta1 = test: as above; conditions: at 30 µM
F380Y/beta2Delta = test: as above; conditions: at 30 µM
F380Y/beta4 = test: as above; conditions: at 30 µM
[13] = target: Calcium-activated potassium channel subunit alpha-1 (Homo sapiens) + Leucine-rich repeat-containing protein 26 (Homo sapiens) (UniProt Q12791+Q2I0M4); test: as above; conditions: F380Y/Slo1WT/gamma1, at 30 µM
Calcium-activated potassium channel subunit alpha-1 (Homo sapiens) + Leucine-rich repeat-containing protein 26 (Homo sapiens), sequence (Q2I0M4 whole entry, looked up, one chain of several): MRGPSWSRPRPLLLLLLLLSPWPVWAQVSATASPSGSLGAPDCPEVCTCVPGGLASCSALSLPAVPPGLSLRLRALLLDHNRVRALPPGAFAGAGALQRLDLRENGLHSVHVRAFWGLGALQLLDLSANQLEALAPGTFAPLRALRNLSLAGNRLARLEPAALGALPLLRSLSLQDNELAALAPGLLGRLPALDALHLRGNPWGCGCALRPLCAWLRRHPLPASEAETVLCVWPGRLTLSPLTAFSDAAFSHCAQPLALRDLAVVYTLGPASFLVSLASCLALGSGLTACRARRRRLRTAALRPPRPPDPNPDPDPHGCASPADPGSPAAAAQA

R275C = test: as above; conditions: at 30 µM
R275C/beta1 = test: as above; conditions: at 30 µM
[14] = measured here: epithelial PC-3E GFP cell survival
[15] = measured here: mesenchymal TEM4-18 mCherry cell survival
[16] = MELAS cybrid survival, CellTiter-Glo 48 h, stronger effect = higher value
[17] = Rieske KO mouse fibroblast survival, CellTiter-Glo 72 h

CCCCC(=O)OCC(=O)[C@H]1[C@H](C)C[C@H]2[C@@H]3C[C@H](F)C4=CC(=O)C=C[C@]4(C)[C@@]3(F)[C@@H](O)C[C@@]21C
inactive: nuclear beta-catenin stimulation ([1]; at 10 µM) -1.1% | insulin secretion stimulation [2] 13.7% | viability decrease [3] -7.2% | tube area decrease [4] -11.7% | GLP1 secretion stimulation [5] 0.8% | inhibition of viability [6] 17.1% | viability decrease (inhibition) [7] -15.9% | viability decrease (inhibition) [8] -9.9%
-1.4%: nuclear beta-catenin stimulation ([1]; stimulation, at 2 µM)

CCOC(=O)[C@H](CCc1ccccc1)N[C@H]1CCc2ccccc2N(CC(=O)O)C1=O
1.36: normalised cell number [10, 14]
0.98: normalised cell number [10, 15]
10100 and 11000: cell count ([11]; measured here: total cells without miR-34 induction)
2.29 and 1.38: fold change ([11]; measured here: relative caspase fold change +Dox/-Dox)
inactive: nuclear beta-catenin stimulation ([1]; at 10 µM) 27.7% | insulin secretion stimulation [2] 1.1% | viability decrease [3] -40.3% | tube area decrease [4] 33.7% | GLP1 secretion stimulation [5] 16.1% | viability decrease (inhibition) [8] 44.2% | inhibition [9] -6.81% | red/green cell ratio (normalised) [10] 0.73 | fold change ([11]; stronger effect = lower value, cell number ratio, induced over uninduced) 0.89 and 0.936 | z-score [12, 16] 0.369 | log fold change Tl+ flux (F380Y) -0.0356 | log fold change Tl+ flux (F380Y/beta1) 0.0148 | log fold change Tl+ flux (F380Y/beta2Delta) -0.052 | log fold change Tl+ flux (F380Y/beta4) 0.0138 | log fold change Tl+ flux [13] 0.0131 | log fold change Tl+ flux (R275C) 0.0199 | log fold change Tl+ flux (R275C/beta1) -0.0262
active: inhibition of viability [6] 51.1% | viability decrease (inhibition) [7] 102%
9000 and 10300: cell count ([11]; measured here: total cells with miR-34 induction, stronger effect = lower value)
0.328: z-score [12, 17]
2.2%: nuclear beta-catenin stimulation ([1]; stimulation, at 2 µM)

CC[C@H](C)C(=O)O[C@H]1C[C@@H](C)C=C2C=C[C@H](C)[C@H](CC[C@@H]3C[C@@H](O)CC(=O)O3)[C@H]21
active: viability decrease [3] 69.3% | tube area decrease [4] 95.5% | GLP1 secretion stimulation [5] 25% | inhibition of viability [6] 56.9% | viability decrease (inhibition) [7] 87% | log fold change Tl+ flux (F380Y) 0.184 | log fold change Tl+ flux (F380Y/beta2Delta) 0.0899
-0.236 and -1.19 (inactive): z-score [12, 16]
1.37: normalised cell number [10, 15]
2.23 and -0.0427: z-score [12, 17]
1.39: normalised cell number [10, 14]
4.2%: nuclear beta-catenin stimulation ([1]; stimulation, at 2 µM)
inactive: nuclear beta-catenin stimulation ([1]; at 10 µM) 13.1% | insulin secretion stimulation [2] 6.6% | viability decrease (inhibition) [8] 36.2% | inhibition [9] -1.21% | red/green cell ratio (normalised) [10] 0.98 | log fold change Tl+ flux (F380Y/beta1) 0.00194 | log fold change Tl+ flux (F380Y/beta4) -0.0805 | log fold change Tl+ flux [13] 0.025 | log fold change Tl+ flux (R275C) -0.0727 | log fold change Tl+ flux (R275C/beta1) 0.0657

COC(=O)c1ccc(NC(C)=O)cc1OC
inactive: nuclear beta-catenin stimulation ([1]; at 10 µM) -0.5% | insulin secretion stimulation [2] -1.4% | viability decrease [3] 13.4% | tube area decrease [4] -3.1% | GLP1 secretion stimulation [5] -1.8% | inhibition of viability [6] 1.7% | viability decrease (inhibition) [7] -18.6% | viability decrease (inhibition) [8] -4.9%
-1.4%: nuclear beta-catenin stimulation ([1]; stimulation, at 2 µM)

CCCCC[C@H](O)C=C[C@H]1[C@H](O)CC(=O)[C@H]1CC=CCCCC(=O)O
inactive: nuclear beta-catenin stimulation ([1]; at 10 µM) 0.5% | insulin secretion stimulation [2] 1.7% | viability decrease [3] -18.4% | tube area decrease [4] 28.7% | GLP1 secretion stimulation [5] 3.8% | inhibition of viability [6] -14.5% | viability decrease (inhibition) [7] 25.3% | viability decrease (inhibition) [8] -48.6%
-0.7%: nuclear beta-catenin stimulation ([1]; stimulation, at 2 µM)
